The source made the active and inactive calls. Calls come from the whole dose curve; as a rule, active = well fitted activation curve with a large enough effect; inconclusive = small, poorly fitted or top-dose-only effect; inactive = no such curve, though single readings can be large or run the other way.
biological target: Cytochrome P450 3A4 (Homo sapiens) (UniProt P08684); assay: qHTS Assay for Activators of Cytochrome P450 3A4 (AID 885); conditions: recombinant CYP3A4, Luciferin-PPXE luminescence, 60 min; series mostly up to 57.1 µM; note: nearly all actives have a fitted effect of over 65% in size
Method: NIH Molecular Libraries Screening Centers Network [MLSCN]
NIH Chemical Genomics Center [NCGC]
The P450 gene superfamily is involved in the metabolism and clearance of xenobiotics. This assay used human CYP3A4 to measure the dealkylation of luciferin-6' phenylpiperazinylyl (Luciferin-PPXE; […]) to luciferin. The luciferin is then measured by luminescence after the addition of a luciferase detection reagent. Luciferin-PPXE concentration in the assay was equal to its KM for CYP3A4. Inhibitors and some substrates limit the production of luciferin, and decrease measured luminescence; activators increase the production of luciferin and luminescence.
NCGC Assay Protocol Summary:
Two uL of enzyme and substrate mix (final concentrations: 20nM CYP3A4, 25uM Luciferin-PPXE, 200mM KPO4) were dispensed into a white, solid bottom 1536-well microtiter plate. 23nL of compound was transferred by a pin tool. The plate was incubated at RT for 10 min. Two uL of an NADPH regeneration solution (Promega supplied reagent) was dispensed and the reaction was allowed to continue for 60 min at RT. Then the reaction was stopped by reconstituted luciferin detection buffer. After another 20 min of incubation the plate was read on the ViewLux (Perkin Elmer) at 60 sec exposure and 2x2 binning. This protocol was carried out with Promega-Glo reagents and further information can be found at http://www.promega.com/tbs/tb325/tb325.pdf. Data were normalized to the to AC100 inhibition (57 uM ketoconazole).
Keywords: P450, CYP2D6, Luciferase, MLSMR, MLSCN, NIH Roadmap, qHTS, NCGC

Chain of Cytochrome P450 3A4 (Homo sapiens) (P08684 whole entry, looked up): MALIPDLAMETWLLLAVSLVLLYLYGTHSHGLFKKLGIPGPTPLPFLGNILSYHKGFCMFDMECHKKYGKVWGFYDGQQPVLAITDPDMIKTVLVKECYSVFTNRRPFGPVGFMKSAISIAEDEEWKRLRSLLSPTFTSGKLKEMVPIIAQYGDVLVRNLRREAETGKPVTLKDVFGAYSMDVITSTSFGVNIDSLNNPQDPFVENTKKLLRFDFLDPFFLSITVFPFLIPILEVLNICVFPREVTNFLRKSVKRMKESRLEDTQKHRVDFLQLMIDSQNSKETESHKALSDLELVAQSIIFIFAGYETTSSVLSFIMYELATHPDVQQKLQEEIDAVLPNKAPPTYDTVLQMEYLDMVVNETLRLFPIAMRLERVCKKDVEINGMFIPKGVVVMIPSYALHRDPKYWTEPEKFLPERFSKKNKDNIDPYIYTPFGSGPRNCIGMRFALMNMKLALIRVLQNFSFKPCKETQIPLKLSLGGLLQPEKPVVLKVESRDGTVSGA

Row | Structure (SMILES) | outcome
1 | CC(C)(Sc1ccc(CCN(CCCCC2CCCCC2)C(=O)NC2CCCCC2)cc1)C(=O)O | inactive
2 | CCc1ccc(CCOc2ccc(CC3SC(=O)NC3=O)cc2)nc1 (configuration not stated) | inactive
3 | C1COC(NC(C2CC2)C2CC2)=N1 | inactive
4 | Cc1oncc1C(=O)Nc1ccc(C(F)(F)F)cc1 | inactive
5 | N[C@@H]1CONC1=O | inactive
6 | NC(=O)c1ccc(-c2nc(-c3ccc4c(c3)OCO4)c(-c3ccccn3)[nH]2)cc1 | inactive
7 | O=C1CCc2cc(OCCCCc3nnnn3C3CCCCC3)ccc2N1 | inactive
8 | COc1ccc2nc(S(=O)Cc3ncc(C)c(OC)c3C)[nH]c2c1 (configuration not stated) | inactive
9 | Nc1ccc(S(=O)(=O)Nc2ccnn2-c2ccccc2)cc1 | inactive
10 | C[C@]12CCC(=O)C=C1CC[C@@H]1[C@@H]2[C@@H](O)C[C@@]2(C)[C@H]1CC[C@]2(O)C(=O)CO | inactive
11 | NNCCc1ccccc1 | inactive
12 | CCOC(=O)C1=C[C@@]2(CC)CCCN3CCc4c(n1c1ccccc41)[C@H]32 | inactive

Source: PubChem BioAssay (NCATS)
